# Test results reported in the supplement of paper PMC12350171.
# Where a name gives a salt, the structure may show the parent alone.
# System: Haemophilus parainfluenzae
# Assay: growth AUC normalised to DMSO control (fraction of control); higher = less growth inhibition, active = hit call of the paper
# Details: 20 µM;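 active = AUC significantly below DMSO controls by Student t-fit with adjusted P under 0.01; inactive = not significantly reduced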
# Procedure, shortened: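 Three biological replicates were carried out, with OD578 read hourly for 24 h. Before inoculation at a starting OD578 of 0.01, pathogens were passaged anaerobically twice; plates were pre-reduced mGAM containing 20 μM compound and 1% DMSO, sealed with breathable membranes, and the Haemophilus parainfluenzae medium carried added hemin and NAD. Area under each growth curve was calculated by the trapezoidal rule up to the exponential-to-stationary transition and normalised to DMSO controls on the same plate.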
row,SMILES,growth AUC normalised to DMSO control
1,CO/N=C(\C(=O)N[C@@H]1C(=O)N2C(C(=O)O)=C(COC(C)=O)CS[C@H]12)c1csc(N)n1 [Cefotaxime sodium salt],0.0499 (active)
2,C/C=C(/C(=C/C)c1ccc(O)cc1)c1ccc(O)cc1 [Dienestrol],0.999 (inactive)
3,NNCCc1ccccc1 [Phenelzine sulfate],1.02 (inactive)
4,CC[N+](C)(C)Cc1ccccc1Br [Bretylium tosylate],1.02 (inactive)
5,O=C1NCC2(CCN(CCc3ccccc3)CC2)O1 [Fenspiride hydrochloride],0.967 (inactive)
6,CN(C)C/C=C(/c1ccc(Br)cc1)c1cccnc1 [Zimelidine dihydrochloride monohydrate],0.972 (inactive)
7,OCCOCCN1CCN(C2=Nc3ccccc3Sc3ccccc32)CC1 [Quetiapine hemifumarate],0.997 (inactive)
8,CC(=O)N[C@@H](CC(C)C)C(=O)O [N-Acetyl-L-leucine],1.02 (inactive)
9,N[C@@H](Cc1ccc(O)c(O)c1)C(=O)O [Levodopa],1.02 (inactive)
10,Cc1onc(-c2ccccc2)c1C(=O)N[C@@H]1C(=O)N2[C@@H]1SC(C)(C)[C@@H]2C(=O)O [Oxacillin sodium],0.928 (inactive)
11,N=C(N)NC(=O)c1nc(Cl)c(N)nc1N [Amiloride hydrochloride dihydrate],1.03 (inactive)
12,Cc1c(N(C)CS(=O)(=O)O)c(=O)n(-c2ccccc2)n1C [Dipyrone sodium salt],1.02 (inactive)
13,COc1cc(C(=O)OCCCN2CCCN(CCCOC(=O)c3cc(OC)c(OC)c(OC)c3)CC2)cc(OC)c1OC [Dilazep dihydrochloride],0.97 (inactive)
14,COc1c(O[C@@H]2O[C@H](CO)[C@@H](O)[C@H](O)[C@H]2O)cc2c(c1OC)-c1ccc(SC)c(=O)cc1[C@@H](NC(C)=O)CC2 [Thiocolchicoside],0.996 (inactive)
15,O=C(O)c1ccccc1C(=O)Nc1ccc(S(=O)(=O)Nc2nccs2)cc1 [Phthalylsulfathiazole],1 (inactive)
16,COC(=O)C1=C(C)NC(C)=C(C(=O)OC(C)C)C1c1cccc2nonc12 (configuration not stated) [Isradipine],1.02 (inactive)
17,CC(=O)O[C@@]12CO[C@@H]1C[C@H](O)[C@@]1(C)C(=O)[C@H](O)C3=C(C)[C@@H](OC(=O)[C@H](O)[C@@H](NC(=O)OC(C)(C)C)c4ccccc4)C[C@@](O)([C@@H](OC(=O)c4ccccc4)[C@H]21)C3(C)C [Docetaxel],1.05 (inactive)
18,COc1cc(C)nc(-n2nc(C)cc2OC)n1 [Epirizole],0.999 (inactive)
19,N=c1nc(N2CCCCC2)cc(N)n1O [Minoxidil],1.03 (inactive)
20,COC(=O)Nc1nc2ccc(SC(C)C)cc2[nH]1 [Methiazole],1.05 (inactive)
21,CC(=O)OCC(=O)[C@@]1(OC(C)=O)[C@@H](C)C[C@H]2[C@@H]3C[C@H](F)C4=CC(=O)C=C[C@]4(C)[C@@]3(F)[C@@H](O)C[C@@]21C [Diflorasone Diacetate],0.953 (inactive)
22,NC[C@H]1O[C@H](O[C@H]2[C@H](O)[C@@H](O[C@H]3O[C@H](CO)[C@@H](O)[C@H](N)[C@H]3O)[C@H](N)C[C@@H]2N)[C@H](N)C[C@@H]1O [Tobramycin],0.0457 (active)
23,CCN(CC)CC#CCOC(=O)C(O)(c1ccccc1)C1CCCCC1 (configuration not stated) [Oxybutynin chloride],0.952 (inactive)
24,Cc1nc2ccccn2c(=O)c1CCN1CCC(C(=O)c2ccc(F)cc2)CC1 [Pirenperone],0.982 (inactive)
25,N#Cc1ccc(C(c2ccc(C#N)cc2)n2cncn2)cc1 [Letrozole],1.01 (inactive)
26,CC(=O)[C@H]1CC[C@H]2[C@@H]3C[C@H](C)C4=CC(=O)CC[C@]4(C)[C@H]3[C@@H](O)C[C@]12C [Medrysone],0.955 (inactive)
27,CNC(C)CCC=C(C)C (configuration not stated) [Isometheptene mucate],0.97 (inactive)
